Peg3 promoter – Peg3 promoter-driven luciferase inhibitors, primary screen, cell-based, HeLa, luciferase luminescence; HeLa PEG-Prom luciferase reporter, overnight; inhibition, % at 20 µM; 360,000 tested, 1.7% active; AID 588405, 2011;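 active = inhibition of at least 50% at 20 µM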
KKLEB cytotox – cytotoxicity in KKLEB CF airway cells, primary screen, cytotoxicity control for CF NF-kB inhibitor project, cell-based, uHTS, fluorescence assay plates. KKLEB CF airway cells viability, ATPlite luminescence, overnight; stronger effect = lower value; cells stimulated with P. aeruginosa culture filtrate. activity change (cytotoxicity), % at 5 µM. 360,000 tested, 0.36% active. AID 602141, 2011;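 active = corrected activity change at or below -50% at 5 µM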
TROY NFkB inh – inhibitors of TROY-driven NF-kB signaling, primary screen, Q293 LMP1-TROYcd cells, NF-kB luciferase, uHTS; inhibition, % at 10 µM; AID 1347056, 2019; 360,000 tested, 0.98% active; Q293 LMP1-TROYcd NF-kB luciferase reporter, 4 h;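 active = compounds whose plate-normalised and pattern-corrected inhibition of the luciferase reporter signal at the single screening dose is 50% or more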
HIF-2a inh – HIF-2a reporter inhibitors, primary screen, luminescence, 786-0 RCC cells; 786-0 RCC cells HIF-2a reporter, luciferase luminescence, overnight; inhibition, % at 18.8 µM; 360,000 tested, 0.72% active; AID 624352, 2012;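 active = inhibition of the luminescence signal of 40% or more relative to plate controls, in a single-dose primary screen at 18.75 µM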
CF NFkB block – inhibitors of PAF-induced NF-kB signaling, primary screen, cell-based, GFP fluorescence, uHTS | KKLEB NF-kB-GFP reporter, GFP fluorescence overnight | inhibition, % at 5 µM | 360,000 tested, 0.86% active;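 active = at least 50% inhibition at 5 µM, scaled per plate between neutral and stimulator controls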;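 also: PAF is a Pseudomonas aeruginosa culture filtrate used as stimulus; plate controls were PAF-stimulated DMSO wells for no effect and unstimulated DMSO wells for full effect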
TWEAK Fn14 block – inhibitors of TWEAK-Fn14 signaling, primary screen, luciferase reporter cells, uHTS; TWEAK-stimulated Fn14 reporter cells, luciferase luminescence, 8 h; inhibition, % at 10 µM; 360,000 tested, 2% active; AID 1159606, 2016; in the data active = inhibition above about 50%
Starred values were filed as active, the others as inactive; x = not tested or not shown. A selection: hits, their analogues and other compounds. The true share with any hit is near 3.9%.

SMILES	Peg3 promoter	KKLEB cytotox	TROY NFkB inh	HIF-2a inh	CF NFkB block	TWEAK Fn14 block
CC1CCc2nc(NC(=O)c3ccc(S(=O)(=O)N4CCCc5ccccc54)cc3)sc2C1 (centres undefined)	8.9	-9.1	8.6	2.4	1.3	54.8*
O=C(O)CCCN1C(=O)/C(=C/c2cn(-c3ccccc3)nc2-c2cccs2)SC1=S	14.2	-19.0	41.3	20.4	36.8	15.2
CN(C)CCCNC(=O)CC1C[C@H](C(=O)N2CCCCC2)[C@@]2(CCc3ccccc3)c3[nH]c4ccccc4c3CCN2C1=O (some centres undefined)	92.7*	3.5	21.9	-13.1	10.0	-9.9
Cc1ccc(C)c(Oc2cc(NC(=O)CCCn3nc(C)c([N+](=O)[O-])c3C)cc([N+](=O)[O-])c2)c1	26.8	0.4	44.1	4.3	9.5	73.5*
CC(C)(C)n1nnnc1C(c1ccc(Cl)cc1)N1CCCc2ccccc21 (centres undefined)	10.1	-20.4	-4.0	10.7	19.3	14.4
ClC1=C(Cl)C(Cl)=C(Cl)C1=C/C=C/c1ccccc1	106.7*	-93.9*	-3.9	-18.5	90.8*	22.6
COCCNc1nc(Oc2ccc(NC(C)=O)cc2)c2sc(-c3ccccc3)cc2n1	-24.9	-12.9	-25.9	-32.7	17.2	-6.5
CN(Cc1ccccc1F)C(=O)CCCNC(=O)c1ccc(Cl)cc1	20.2	9.9	3.4	17.2	-5.2	0.6
Cc1c(NS(=O)(=O)c2cccc(C(=O)NCc3ccncc3)c2)c(=O)n(-c2ccccc2)n1C	11.5	6.0	25.7	18.8	12.5	-21.3
Cc1nn(-c2ccccc2)c(Cl)c1/C=C1\SC(=S)NC1=O	10.9	-6.9	51.3*	-38.3	30.9	29.9
N#CC1=C(N)C(C#N)(C#N)C(c2cccnc2)C2CC(c3ccccc3)CC=C12 (centres undefined)	12.0	-22.5	10.4	15.7	69.1*	61.3*
Cc1cc(C)c(S(=O)(=O)/N=C2\C=C(Nc3ccc(C(=O)O)cc3)C(=O)c3ccccc32)c(C)c1	103.3*	-63.3*	62.4*	-14.0	91.1*	96.5*
COc1ccc2[nH]c(=O)c(CN(Cc3cccs3)S(=O)(=O)c3c(C)ccc4nsnc34)cc2c1	59.4*	-21.1	25.2	0.9	96.7*	60.6*
COc1cc2nc(N3CCNCC3)nc(N)c2cc1OC	73.6*	-10.0	-23.4	10.1	-18.3	-171.7
O=C(Nc1ccc2c(c1)OCO2)C1CCCN(S(=O)(=O)Cc2ccccc2)C1 (centres undefined)	21.1	-1.1	0.1	18.2	-3.6	-4.3
Cc1c(CCOC(=O)C23CC4CC(CC(C4)C2)C3)sc[n+]1Cc1ccccc1	0.7	-1.9	-1.1	7.5	-6.2	-2.8
CCc1nnc(NC(=O)CSc2nnc(-c3ccc(S(=O)(=O)N4CCCC4)cc3)n2CC)s1	-2.2	5.5	6.4	15.1	-3.9	10.1
CC(C)c1ccc2oc(-c3ccc(N)cc3)nc2c1	-102.7	-44.5	38.1	-37.0	-16.6	81.5*
CC(C)Cc1cc(CN2CCC(CO)(Cc3ccccc3)CC2)[nH]n1	16.7	6.7	25.2	13.3	10.8	1.3
Nc1c(C(=O)Nc2ccccc2)sc2ncc([N+](=O)[O-])cc12	-76.8	14.2	-25.9	-110.8	-18.5	-27.9
CNC(CC(=O)c1ccc([N+](=O)[O-])cc1)C(Cl)(Cl)Cl (centres undefined)	100.9*	-8.1	0.0	92.8*	46.9	12.7
Cc1noc(C)c1C(=O)Nc1ccc(N(C)C)cc1	10.5	13.7	10.6	-8.5	-17.6	-16.4
CC(C)c1ccc(C2C3=C(CC(C)(C)CC3=O)NC3=C2C(=O)c2ccccc23)cc1 (centres undefined)	21.2	-12.3	36.1	-13.7	-2.4	60.5*
COc1ccc(CNC(=O)C2CCN(S(=O)(=O)c3cccc4nsnc34)CC2)cc1	-4.3	-11.5	3.1	14.8	11.1	-13.3
COc1ccc(OC)c(C(=O)/C=C/c2cccnc2)c1	75.5*	-13.6	-16.3	38.7	22.7	27.4
SMILES	Peg3 promoter	KKLEB cytotox	TROY NFkB inh	HIF-2a inh	CF NFkB block	TWEAK Fn14 block
COc1ccc(C(=O)/C=C/c2ccc(N(C)C)cc2)c(OC)c1	-43.2	-19.6	-26.6	-171.0	-18.3	-9.1
O=C(NCCC1=CCCCC1)c1cc(-c2ccccn2)nc2ccccc12	1.6	-2.4	4.5	17.6	2.6	-12.7
O=C(Nc1cccc(S(=O)(=O)Nc2ccc(Cl)cc2)c1)c1cc2c(s1)CCCC2	-12.7	-6.5	40.7	-58.3	-2.4	83.5*
CC(=O)C1CCC2C3CCC4=CC(=O)C=CC4(C)C3C(=O)CC12C (centres undefined)	15.2	-10.1	-5.6	4.5	4.8	-8.4
CC(C)Nc1nnc(SCC(=O)Nc2ccc3c(c2)C(=O)c2ccccc2C3=O)s1	87.3*	-5.4	24.3	-305.5	-48.0	58.5*
COc1cccc(-c2nn(-c3ccc(C)cc3)cc2C(=O)NCC(c2cccs2)N2CCOCC2)c1 (centres undefined)	15.8	-3.4	4.5	-17.1	12.2	3.4
COc1ccc(C(=O)Nc2cccc(/C=C/c3nc4ccccc4c(=O)[nH]3)c2)cc1	28.4	-28.9	26.6	-50.7	48.1	56.7*
COc1ccc(C(=O)N/N=C/c2ccc(OC)c(CN3CCCc4ccccc43)c2)cc1	8.5	19.1	-12.5	-24.6	3.7	57.7*
COc1ccc(-c2sc(NC(=O)c3ccc(C)cc3)nc2-c2ccc([N+](=O)[O-])cc2)cc1	15.9	-19.8	-10.6	13.8	-4.1	8.4
Cc1ccc(CSCC(=O)N(C)CC(=O)Nc2ccccc2C(F)(F)F)cc1	-2.8	-15.8	-6.2	-3.3	21.8	11.2
CN(C)S(=O)(=O)c1ccc(C(=O)/C=C/c2cccnc2)cc1	100.5*	7.4	8.1	27.0	11.8	4.5
S=c1[nH]nc(-c2cc(-c3ccccc3)n[nH]2)n1/N=C/C(Br)=C/c1ccccc1	107.9*	-76.9*	-35.7	26.4	104.4*	75.4*
Cc1cc(Nc2cccc([N+](=O)[O-])c2)n2c(nc3ccccc32)c1C#N	17.1	-37.8	25.5	10.8	34.7	76.7*
Cc1ccc(CNc2nc3ccccc3s2)s1	-25.4	-42.2	41.0	12.7	1.5	80.0*
Oc1ccc(/C=N/Nc2nc(-c3ccc(Cl)cc3)cc(C(F)(F)F)n2)cc1	31.0	2.2	45.0	-140.3	-16.7	79.0*
COc1ccc(-c2oc(NC(=O)CCl)c(C#N)c2-c2ccc(OC)cc2)cc1	102.4*	-9.5	-31.9	15.4	11.4	7.1
O=C(/C=C/c1ccccc1)NC(NC(=S)Nc1ccc(Cl)cc1Cl)C(Cl)(Cl)Cl (centres undefined)	25.4	-1.4	27.9	-7.4	8.6	64.5*
O=c1c2c(-c3ccco3)csc2nc(SCc2cn3cccnc3n2)n1-c1ccccc1	6.4	-29.6	-16.6	10.5	41.9	0.4
